# D1 potentiator = Potentiators of Human D1 Dopamine Receptor: qHTS. 0.036% of 360,000 active. HEK293 TREx D1 cells, calcium flux, dopamine EC20 potentiation. potentiation, % at 10 µM; in the data active = potentiation above about 30%; note: 0% is about no effect
# D3 antag = qHTS of D3 Dopamine Receptor Antagonist: qHTS | D(3) dopamine receptor (Homo sapiens), P35462 | D3R cells, DiscoveRx beta-arrestin luminescence, antagonist mode; active compounds read low | max response, negative = inhibition, % | 2.5% of 360,000 active; in the data active = max response below about -50%; inconclusive = no clear call, values can overlap the other calls; note: % is set by controls: 0 for no effect and ±100 for the full control effect
# Target sequence (P35462 whole entry, looked up): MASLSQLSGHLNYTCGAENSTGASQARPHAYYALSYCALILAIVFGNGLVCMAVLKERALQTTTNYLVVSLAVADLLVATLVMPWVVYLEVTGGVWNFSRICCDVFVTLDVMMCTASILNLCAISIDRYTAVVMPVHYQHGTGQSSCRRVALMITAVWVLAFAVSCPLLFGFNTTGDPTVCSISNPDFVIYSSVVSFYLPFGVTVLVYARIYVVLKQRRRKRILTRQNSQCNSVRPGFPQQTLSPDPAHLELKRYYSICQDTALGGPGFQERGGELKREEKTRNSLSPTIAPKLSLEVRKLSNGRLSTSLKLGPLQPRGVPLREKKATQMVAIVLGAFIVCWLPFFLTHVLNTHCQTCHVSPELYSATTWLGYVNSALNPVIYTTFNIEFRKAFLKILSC
#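 Cells plated overnight at 1500 cells/well, then exposed to library compounds with dopamine controls for 90 minutes at 37 degrees C. DiscoveRx reagent added for 30–60 minutes at room temperature; luminescence read, quantitative HTS format.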
# D1 agonist = Allosteric Agonists of the Human D1 Dopamine Receptor: qHTS | D(1A) dopamine receptor (Homo sapiens), P21728 | HEK293 T-REx D1 cells, calcium flux, agonist mode | activation, % at 2 µM | 1% of 360,000 active | AID 504660, 2011; in the data active = activation above about 30%; note: 0% is about no effect
#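 Tetracycline-induced HEK293 TREx D1 cells, force-coupled to calcium signalling, were dye-loaded with a no-wash calcium kit. Compound was pin-added after a 10 s baseline. Fluorescence was read kinetically at 1 cycle/s for 180 s, with calcium rises flagged as agonism.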
# D1 antag = Antagonist of Human D 1 Dopamine Receptor: qHTS | HEK293 TREx D1 cells, calcium flux, dopamine EC80; active compounds read low | activity change, negative = inhibition, % at 10 µM | 3.2% of 360,000 active; in the data active = activity change below about -30%; note: % is set by controls: 0 for no effect and ±100 for the full control effect
#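 Calcium flux readout: force-coupled, inducible Hek293 Trex D1 line, cells induced overnight at 30 C with tetracycline, dye-loaded 30–90 min at RT. Antagonism scored against EC80 dopamine challenge given 180 s after compound.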
# D3 ag = qHTS of D3 Dopamine Receptor Agonist: qHTS | D(3) dopamine receptor (Homo sapiens), P35462 | D3R DiscoveRx beta-arrestin cells, luminescence, 90 min | max activation, % | 0.58% of 410,000 active; in the data active = max activation above about 30%; note: 0% is about no effect
#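 Agonist-mode cell screen: cells plated at 1500/well and incubated overnight at 37 °C, then exposed to library compounds for 90 min at 37 °C. Detection reagent was added for 30–60 min at room temperature, and luminescence was read.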
# * marks the source's active call; other numbers are inactive results; ? = inconclusive; nt = not tested or not shown. Shown are actives, neighbours in structure and some others; about 6% of the full set was active somewhere.
SMILES,D1 potentiator,D3 antag,D1 agonist,D1 antag,D3 ag
Cc1cc(C)cc(-n2c(SCC(N)=O)nc3c([nH]c4ccccc43)c2=O)c1,-4,nt,0,-1,5
CCCCn1nc(NC(=O)c2cccc(Cl)c2)c2cc3cccc(C)c3nc21,-1,nt,0,-6,-10
Cc1ccccc1-c1cc(C(=O)Nc2sc(C(=O)OC(C)C)c(C)c2C#N)c2ccccc2n1,-1,-68*,16,-11,9
Cc1cccc(/C=N/c2sc3c(c2C(=O)OC(C)(C)C)CCN(C)C3)c1O,2,-5,5,2,4
Cc1ccc(NS(=O)(=O)c2ccc(OCC(=O)NCC3CCCO3)cc2)cc1 (configuration not stated),-4,12,10,-38*,3
OCCC1CN(Cc2ccc(Oc3ncccn3)cc2)CCN1Cc1ccc(F)c(F)c1 (configuration not stated),-5,-72*,1,-2,-18
COCCN1C(=S)N[C@@H](c2ccccc2)C(C(=O)OC)=C1C,-3,nt,1,7,nt
COc1ccc(NC(=O)CSc2nc(-c3ccc(OC)cc3)cc(=O)[nH]2)cc1,-4,nt,57*,7,1
O=C(CN1CCCCCC1)Nc1cccc(Br)c1,-4,0,1,14,-7
COc1ccccc1NS(=O)(=O)c1cccc(C(=O)NCC(c2cccs2)N(C)C)c1 (configuration not stated),nt,-85*,nt,nt,-18
CCOC(=O)C(=CNc1cc(C)ccc1C)C(=O)OCC,8,113,3,12,19
O=C(Nc1cccc(-n2cnnn2)c1)c1ccccc1Br,-5,-23,4,-14,5
O=C(Oc1oc(-c2ccco2)nc1C=Nc1ccccc1)c1ccoc1,-4,?,1,-6,1
CCNC(=O)C1(C)CCN(Cc2csc(-c3ccccc3)n2)C1 (configuration not stated),nt,-113*,nt,nt,-27
O=C(Cn1cnc2c(oc3ccccc32)c1=O)Nc1ccccc1C(F)(F)F,-4,nt,11,-4,9
O=C(Nn1cnc2ccccc2c1=O)C1CCCCC1,1,9,3,-30*,-6
CCOC(=O)CN1C(=O)NC2NC(=O)NC21 (configuration not stated),-4,1,2,-5,2
COc1ccc2c(Sc3ccccc3)c(C(=O)NCc3cc(Br)ccc3OC)[nH]c2c1,2,nt,4,8,-10
Cc1cc(NC(=O)CCn2c(=O)c3cccn3c3cccnc32)ccc1Br,2,nt,1,-4,1
COc1ccc(O)c(-c2[nH]ncc2C(=O)c2ccccc2)c1,-4,-57*,4,-14,-6
Cc1cn([C@H]2C[C@H](O)[C@@H](CNCC3=Cc4cc(O)ccc4OC3)O2)c(=O)[nH]c1=O,nt,?,nt,nt,39*
Cc1ccc(OCC(=O)Nc2ccccc2C(=O)OCc2cc(=O)n3nc(C4CC4)sc3n2)cc1,0,nt,-1,-3,37*
Cc1ccc(OCC(=O)Nc2ccc3c(c2)nc(CCN2CCCC2)n3C)cc1,nt,0,nt,nt,-5
COc1ccccc1C(=O)Nc1ccccc1OCc1cc(=O)n2ccccc2n1,1,nt,1,-19,5
COc1ccc(NC(=O)c2[nH]ncc2[N+](=O)[O-])cc1,0,-6,3,-13,-2
SMILES,D1 potentiator,D3 antag,D1 agonist,D1 antag,D3 ag
Cc1ccc(C)c(Cn2c(=O)n(Cc3ccccc3)c(=O)c3sc4ccccc4c32)c1,0,nt,0,8,3
Cc1ccc(C)n1-n1cnc2sc3c(c2c1=O)CCC3,-11,-13,2,-33*,-10
O=C(OCC(COC(=O)c1cccnc1)(COC(=O)c1cccnc1)COC(=O)c1cccnc1)c1cccnc1,nt,nt,nt,nt,5
Cc1ccc(-c2ccc(SCC(=O)NC3CCCCC3)nn2)cc1,-5,-14,-1,14,-7
Cc1cccc(CN2CCc3c([nH]c4ccccc34)C2)c1,0,-90*,4,2,-15
O=C(Nc1ccccc1Oc1ccccc1)c1cc([N+](=O)[O-])ccc1Cl,-10,4,3,-1,0
Cc1cc(/C=C2\SC(=S)N(Cc3ccco3)C2=O)c(C)n1-c1ccccc1,-1,-19,31*,-20,-1
CCN(CC)CCOc1ccc2nc(N(C)C)sc2c1,-1,-59*,7,-4,1
CC(Cc1cccs1)NC(=S)Nc1ccc(Cl)cc1 (configuration not stated),-9,-7,22,-60*,-1
CCc1ccccc1NC(=O)NC1CC2CCC(C1)N2Cc1cccs1 (configuration not stated),-4,-54*,3,13,-30
COC(=O)c1ccc(NC(=O)CC2C(=O)N(c3ccccc3)C(=O)N2Cc2ccc(F)cc2)cc1 (configuration not stated),-2,nt,-2,-4,2
Cc1ccc(-c2noc(CCC(=O)NC3CCN(Cc4ccccc4)CC3)n2)cc1,-3,1,28,-20,-2
CCCC(=O)Nc1nnc(-c2ccco2)s1,-1,-66*,0,1,4
Cc1ccc(-n2ncc(C(=O)NCCN3CCC(Cc4ccccc4)CC3)c2C2CCN(C(=O)OC(C)(C)C)CC2)cc1,1,nt,56*,-10,-21
CCCN1C2CCCC1CC(NC(=O)c1cccc(Cl)c1)C2 (configuration not stated),-6,4,2,-4,-8
CCc1ccccc1OC[C@@H](O)CN[C@H]1CCCc2ccccc21,26,-53*,97*,-52*,-59
O=S1(=O)CC(N2CCN(CCO)CC2)CN1Cc1ccc(F)cc1 (configuration not stated),nt,0,nt,nt,0

# Source: PubChem
